Measured values published in ChEMBL document CHEMBL3988442, “University of Dundee, Small-Polar-MMV Screening Library” (2021).
For some of these results: Results with a measured potency or affinity are listed apart.

Columns and labels:
[1] = molecular target: T1, Methionyl-tRNA synthetase, putative (Leishmania donovani (strain BPK282A1)) (UniProt E9BF75); assay: Leishmania donovani Methionine tRNA synthetase (LdMetRS):v7. Dose response assay; type: functional; set-up: conc 80 nM, time 150 minutes
T1 sequence (whole entry): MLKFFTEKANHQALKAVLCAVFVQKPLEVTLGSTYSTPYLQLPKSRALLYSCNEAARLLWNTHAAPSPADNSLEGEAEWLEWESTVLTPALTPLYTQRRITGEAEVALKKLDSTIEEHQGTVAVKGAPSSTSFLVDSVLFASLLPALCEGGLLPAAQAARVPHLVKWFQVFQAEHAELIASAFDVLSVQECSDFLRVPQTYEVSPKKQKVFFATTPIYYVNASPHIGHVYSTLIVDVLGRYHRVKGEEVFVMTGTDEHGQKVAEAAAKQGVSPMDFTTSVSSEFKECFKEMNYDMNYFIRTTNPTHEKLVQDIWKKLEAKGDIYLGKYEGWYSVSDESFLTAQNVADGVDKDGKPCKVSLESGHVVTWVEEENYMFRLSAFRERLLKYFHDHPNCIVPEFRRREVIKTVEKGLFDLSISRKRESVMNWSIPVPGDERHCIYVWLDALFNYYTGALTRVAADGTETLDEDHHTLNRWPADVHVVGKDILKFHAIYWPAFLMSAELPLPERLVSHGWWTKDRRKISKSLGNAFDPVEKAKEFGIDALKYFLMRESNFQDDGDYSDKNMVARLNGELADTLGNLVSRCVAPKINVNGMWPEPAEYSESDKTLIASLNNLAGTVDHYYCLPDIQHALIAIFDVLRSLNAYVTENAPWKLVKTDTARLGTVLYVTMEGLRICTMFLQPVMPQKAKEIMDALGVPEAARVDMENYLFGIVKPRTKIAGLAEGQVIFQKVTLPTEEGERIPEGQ

[2] = molecular target: Protein translocase subunit SecA (Escherichia coli (strain K12)) (UniProt P10408); assay: Assay to Identify E. coli SecA ATPase Inhibitors; type: functional; set-up: scale not given: direction of the effect not stated beside the values; conditions: 30 µM
Sequence of Protein translocase subunit SecA (Escherichia coli (strain K12)) (P10408 whole entry): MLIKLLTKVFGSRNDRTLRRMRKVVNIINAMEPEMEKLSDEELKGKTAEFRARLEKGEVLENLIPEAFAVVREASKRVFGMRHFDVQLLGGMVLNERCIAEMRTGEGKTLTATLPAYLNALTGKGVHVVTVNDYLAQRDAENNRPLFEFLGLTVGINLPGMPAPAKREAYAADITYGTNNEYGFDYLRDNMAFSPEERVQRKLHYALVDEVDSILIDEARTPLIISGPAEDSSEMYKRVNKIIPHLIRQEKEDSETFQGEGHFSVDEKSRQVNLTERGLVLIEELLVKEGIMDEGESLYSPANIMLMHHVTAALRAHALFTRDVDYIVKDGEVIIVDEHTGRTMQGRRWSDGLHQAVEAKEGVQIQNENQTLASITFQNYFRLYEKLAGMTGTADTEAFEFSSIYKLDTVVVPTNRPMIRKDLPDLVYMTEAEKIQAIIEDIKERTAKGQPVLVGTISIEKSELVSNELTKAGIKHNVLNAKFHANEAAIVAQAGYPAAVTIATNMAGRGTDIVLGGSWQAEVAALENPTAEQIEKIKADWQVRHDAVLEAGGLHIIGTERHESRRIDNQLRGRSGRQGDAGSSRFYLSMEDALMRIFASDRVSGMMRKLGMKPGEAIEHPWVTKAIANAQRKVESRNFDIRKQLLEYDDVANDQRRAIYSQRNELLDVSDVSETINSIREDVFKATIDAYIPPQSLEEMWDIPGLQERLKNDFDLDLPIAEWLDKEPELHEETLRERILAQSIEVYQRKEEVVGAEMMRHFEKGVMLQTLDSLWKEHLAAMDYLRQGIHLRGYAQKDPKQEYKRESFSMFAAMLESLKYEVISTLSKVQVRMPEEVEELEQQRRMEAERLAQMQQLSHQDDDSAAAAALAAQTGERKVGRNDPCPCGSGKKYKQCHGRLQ

[3] = molecular target: T2, Ubiquitin-activating enzyme e1, putative (Leishmania donovani (strain BPK282A1)) (UniProt E9BSI1); assay: Leishmania donovani Ubiquitin Activating Enzyme (LdE1); type: functional; set-up: scale not given: direction of the effect not stated beside the values; conditions: 30 µM
T2 sequence (whole entry): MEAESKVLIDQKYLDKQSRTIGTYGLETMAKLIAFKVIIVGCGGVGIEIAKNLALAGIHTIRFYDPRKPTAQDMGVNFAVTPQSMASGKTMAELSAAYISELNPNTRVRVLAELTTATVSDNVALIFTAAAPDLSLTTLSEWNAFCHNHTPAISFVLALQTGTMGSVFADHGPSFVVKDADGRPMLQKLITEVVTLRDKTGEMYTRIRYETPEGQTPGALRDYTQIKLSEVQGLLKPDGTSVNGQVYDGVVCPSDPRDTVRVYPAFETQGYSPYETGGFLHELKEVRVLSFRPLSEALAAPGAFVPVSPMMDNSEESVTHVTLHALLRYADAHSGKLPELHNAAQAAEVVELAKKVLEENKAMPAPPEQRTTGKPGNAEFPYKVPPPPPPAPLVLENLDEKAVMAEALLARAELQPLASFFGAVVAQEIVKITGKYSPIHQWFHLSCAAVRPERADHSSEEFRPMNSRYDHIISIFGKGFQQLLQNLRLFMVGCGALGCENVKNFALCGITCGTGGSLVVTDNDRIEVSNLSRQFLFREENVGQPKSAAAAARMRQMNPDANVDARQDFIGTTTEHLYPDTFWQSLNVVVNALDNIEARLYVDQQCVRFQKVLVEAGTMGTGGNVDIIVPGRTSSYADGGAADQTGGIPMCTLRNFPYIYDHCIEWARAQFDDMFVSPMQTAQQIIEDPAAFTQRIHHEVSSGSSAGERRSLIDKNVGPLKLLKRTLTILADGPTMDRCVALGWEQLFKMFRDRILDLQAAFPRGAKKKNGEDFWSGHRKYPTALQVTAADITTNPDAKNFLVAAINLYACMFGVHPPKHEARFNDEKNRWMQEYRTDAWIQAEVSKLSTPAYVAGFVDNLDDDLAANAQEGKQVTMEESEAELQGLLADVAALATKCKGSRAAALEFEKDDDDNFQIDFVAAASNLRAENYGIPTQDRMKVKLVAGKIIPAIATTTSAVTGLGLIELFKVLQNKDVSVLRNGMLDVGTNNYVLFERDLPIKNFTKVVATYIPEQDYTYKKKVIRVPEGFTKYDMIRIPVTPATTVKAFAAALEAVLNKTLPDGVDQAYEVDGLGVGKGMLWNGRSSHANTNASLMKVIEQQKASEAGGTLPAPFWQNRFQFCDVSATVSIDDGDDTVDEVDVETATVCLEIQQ

[4] = molecular target: AMP-activated protein kinase, AMPK (Homo sapiens) (UniProt P54646+O43741+P54619+Q9UGJ0+Q9Y478+Q13131+Q9UGI9); assay: AMP-dependent Kinase enzyme assay. An in vitro enzyme assay that detects ADP turnover that is directly proportional to AMPK activity. This uses naive AMPK that is activated during the assay with MK-8722; type: functional; set-up: scale not given: direction of the effect not stated beside the values; conditions: 30 µM
[5] = molecular target: Sialic acid-binding Ig-like lectin 9 (Homo sapiens) (UniProt Q9Y336); assay: Hs-Siglec9 ALPHAscreen SOP 20170721; set-up: scale not given: direction of the effect not stated beside the values; conditions: 10 µM
Sequence of Sialic acid-binding Ig-like lectin 9 (Homo sapiens) (Q9Y336 whole entry): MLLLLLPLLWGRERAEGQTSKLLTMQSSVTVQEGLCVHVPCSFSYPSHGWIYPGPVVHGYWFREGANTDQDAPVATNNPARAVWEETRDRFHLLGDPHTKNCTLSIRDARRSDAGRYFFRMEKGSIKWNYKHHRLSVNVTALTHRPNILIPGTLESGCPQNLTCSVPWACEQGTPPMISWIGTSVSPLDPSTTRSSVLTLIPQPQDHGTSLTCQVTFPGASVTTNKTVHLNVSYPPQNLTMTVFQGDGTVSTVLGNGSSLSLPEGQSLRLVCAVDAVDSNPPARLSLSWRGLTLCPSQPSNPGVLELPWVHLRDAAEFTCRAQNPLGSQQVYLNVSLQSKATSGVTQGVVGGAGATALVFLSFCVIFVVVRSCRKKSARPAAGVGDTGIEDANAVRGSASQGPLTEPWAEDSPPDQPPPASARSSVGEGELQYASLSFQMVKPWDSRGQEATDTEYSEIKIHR

[6] = system: Trypanosoma cruzi; assay: Trypanosoma cruzi phosphomannomutase and mannose-1-phosphate guanylyltransferase assay; type: functional; set-up: scale not given: direction of the effect not stated beside the values; conditions: 10 µM
[7] = molecular target: T3, Arginase-2, mitochondrial (Homo sapiens) (UniProt P78540); assay: in vitro enzyme assay to detect the production of urea directly proportional to the activity of Arginase II; type: functional; set-up: scale not given: in the data most compounds retested in dose-response had high values
T3 sequence (whole entry): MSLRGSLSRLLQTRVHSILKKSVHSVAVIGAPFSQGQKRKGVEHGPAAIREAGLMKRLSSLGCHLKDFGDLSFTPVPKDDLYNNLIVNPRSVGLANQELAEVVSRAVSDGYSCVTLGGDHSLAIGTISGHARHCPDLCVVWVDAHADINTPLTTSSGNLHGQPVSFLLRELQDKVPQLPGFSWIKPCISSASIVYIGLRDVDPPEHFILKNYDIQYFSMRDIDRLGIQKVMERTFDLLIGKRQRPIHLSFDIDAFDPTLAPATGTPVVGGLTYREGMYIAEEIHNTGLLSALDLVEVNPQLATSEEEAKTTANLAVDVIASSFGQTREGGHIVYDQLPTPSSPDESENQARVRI

[8] = molecular target: T4, Proteasome subunit beta (Trypanosoma cruzi) (UniProt O96673); assay: Trypanosoma cruzi proteasome chymotrypsin-like activity (TcProtChymo) assay.; type: functional; set-up: scale not given: in the data most compounds retested in dose-response had high values; conditions: 9.37 µM
T4 sequence (whole entry): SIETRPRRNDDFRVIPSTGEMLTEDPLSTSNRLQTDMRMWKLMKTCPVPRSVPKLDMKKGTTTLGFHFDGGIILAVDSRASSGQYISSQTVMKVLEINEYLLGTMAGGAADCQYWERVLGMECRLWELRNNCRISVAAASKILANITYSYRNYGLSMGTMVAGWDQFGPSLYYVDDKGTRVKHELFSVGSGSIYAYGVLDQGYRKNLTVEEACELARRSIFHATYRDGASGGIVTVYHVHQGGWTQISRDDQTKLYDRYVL

[9] = organism: Homo sapiens; assay: To identify inhibition of the IFN signalling (Jak-Stat) pathway via expression of an eGFP reporter gene under the control of an IFN-stimulated response element (ISRE) containing MxA promoter.; type: functional; set-up: scale not given: direction of the effect not stated beside the values; conditions: 30 µM
[10] = molecular target: T5, Tyrosyl-tRNA synthetase, putative (Trypanosoma cruzi (strain CL Brener)) (UniProt Q4DSP6); assay: Trypanosoma cruzi tyrosyl tRNA synthetase (TcYRS) _High Tyrosine SOP; type: functional; set-up: scale not given: in the data most compounds retested in dose-response had high values; conditions: 30 µM
T5 sequence (whole entry): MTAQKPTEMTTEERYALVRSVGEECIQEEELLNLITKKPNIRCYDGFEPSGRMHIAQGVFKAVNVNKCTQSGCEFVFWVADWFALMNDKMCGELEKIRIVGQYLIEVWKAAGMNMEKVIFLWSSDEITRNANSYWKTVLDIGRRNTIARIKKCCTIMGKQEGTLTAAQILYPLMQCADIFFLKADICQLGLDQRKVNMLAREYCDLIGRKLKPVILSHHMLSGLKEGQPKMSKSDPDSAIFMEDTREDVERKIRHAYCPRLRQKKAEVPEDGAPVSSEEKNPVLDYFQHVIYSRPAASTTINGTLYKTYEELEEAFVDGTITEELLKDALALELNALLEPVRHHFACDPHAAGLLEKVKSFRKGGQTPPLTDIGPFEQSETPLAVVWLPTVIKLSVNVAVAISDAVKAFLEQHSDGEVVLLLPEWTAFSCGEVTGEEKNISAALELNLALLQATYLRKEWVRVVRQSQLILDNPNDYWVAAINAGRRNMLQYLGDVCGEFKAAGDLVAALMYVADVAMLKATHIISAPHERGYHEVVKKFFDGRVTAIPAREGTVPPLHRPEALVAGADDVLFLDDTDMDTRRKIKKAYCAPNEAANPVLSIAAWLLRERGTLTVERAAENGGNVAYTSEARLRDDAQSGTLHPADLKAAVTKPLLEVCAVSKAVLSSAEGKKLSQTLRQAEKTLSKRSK

[11] = molecular target: T5, Tyrosyl-tRNA synthetase, putative (Trypanosoma cruzi (strain CL Brener)); assay: Trypanosoma cruzi tyrosyl tRNA synthetase (TcYRS) SOP; type: functional; set-up: scale not given: direction of the effect not stated beside the values; conditions: 30 µM
[12] = molecular target: Chromo domain-containing protein 1 (Saccharomyces cerevisiae (strain ATCC 204508 / S288c) (Baker's yeast)) (UniProt P32657); assay: ScCHD-1 Enzyme Inhibition Assay; type: functional; set-up: scale not given: in the data most compounds retested in dose-response had high values; conditions: 30 µM
Sequence of Chromo domain-containing protein 1 (Saccharomyces cerevisiae (strain ATCC 204508 / S288c) (Baker's yeast)) (P32657 whole entry, the tested form may be a part): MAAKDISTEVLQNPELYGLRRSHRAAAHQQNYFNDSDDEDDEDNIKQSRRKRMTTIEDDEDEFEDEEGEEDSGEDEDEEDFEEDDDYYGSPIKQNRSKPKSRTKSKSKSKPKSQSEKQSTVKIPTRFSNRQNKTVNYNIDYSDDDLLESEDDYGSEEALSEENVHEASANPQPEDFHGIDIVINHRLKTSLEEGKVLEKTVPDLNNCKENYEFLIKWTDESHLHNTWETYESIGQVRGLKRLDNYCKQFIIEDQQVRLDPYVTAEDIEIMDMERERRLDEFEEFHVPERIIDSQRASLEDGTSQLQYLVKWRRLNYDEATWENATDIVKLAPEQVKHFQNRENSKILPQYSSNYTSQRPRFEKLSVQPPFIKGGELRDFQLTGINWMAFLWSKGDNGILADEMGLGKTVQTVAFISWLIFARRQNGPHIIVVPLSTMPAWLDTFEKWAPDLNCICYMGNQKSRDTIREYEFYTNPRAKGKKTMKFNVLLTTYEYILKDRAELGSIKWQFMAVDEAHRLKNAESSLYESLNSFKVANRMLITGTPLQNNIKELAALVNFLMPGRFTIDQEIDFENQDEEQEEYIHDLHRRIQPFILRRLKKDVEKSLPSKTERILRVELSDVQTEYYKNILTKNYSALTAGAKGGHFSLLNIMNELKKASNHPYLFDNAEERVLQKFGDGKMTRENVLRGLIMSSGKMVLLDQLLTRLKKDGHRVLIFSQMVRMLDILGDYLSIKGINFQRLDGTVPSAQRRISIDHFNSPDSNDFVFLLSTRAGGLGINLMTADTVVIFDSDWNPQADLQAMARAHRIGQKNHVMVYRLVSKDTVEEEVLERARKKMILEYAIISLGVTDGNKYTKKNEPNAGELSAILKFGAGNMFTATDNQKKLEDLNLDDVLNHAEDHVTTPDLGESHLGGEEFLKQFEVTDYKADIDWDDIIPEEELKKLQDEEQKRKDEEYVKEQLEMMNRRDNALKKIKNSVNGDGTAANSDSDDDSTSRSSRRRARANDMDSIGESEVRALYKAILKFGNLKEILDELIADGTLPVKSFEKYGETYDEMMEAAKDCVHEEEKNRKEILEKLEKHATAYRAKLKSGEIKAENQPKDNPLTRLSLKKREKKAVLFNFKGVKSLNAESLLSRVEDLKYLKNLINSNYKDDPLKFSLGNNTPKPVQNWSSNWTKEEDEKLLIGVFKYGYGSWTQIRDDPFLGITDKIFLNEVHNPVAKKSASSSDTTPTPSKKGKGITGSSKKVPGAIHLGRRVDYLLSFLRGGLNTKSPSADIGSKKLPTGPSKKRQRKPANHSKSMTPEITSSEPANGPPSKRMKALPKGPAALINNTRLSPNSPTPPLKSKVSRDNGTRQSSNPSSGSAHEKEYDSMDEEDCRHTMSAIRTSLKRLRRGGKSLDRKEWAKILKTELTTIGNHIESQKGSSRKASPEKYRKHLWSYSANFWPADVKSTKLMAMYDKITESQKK

Compound	PXC50 ([1]; MAX_EFFECT 8.551068884)	PXC50 ([1]; MAX_EFFECT 14.26056338)	Percent Effect [2]	Percent Effect [3]	Percent Effect [4]	Percent Effect [5]	Percent Effect [6]	Percent Effect ([7]; 33.3 µM)	Percent Effect [8]	Percent Effect [9]	Percent Effect [10]	Percent Effect [11]	Percent Effect [12]	Percent Effect ([7]; 30 µM)	PXC50 ([1]; MAX_EFFECT 1.767676768)	PXC50 ([1]; MAX_EFFECT 2.040816327)	PXC50 ([1]; MAX_EFFECT 27.99295775)	PXC50 ([1]; MAX_EFFECT 39.42992874)
c1ccc(COC2CCN(c3cncc(-n4cccn4)n3)CC2)cc1	< 4	< 4	-2.59%	5.41%	-5.76%	-7.06%	4.3%	2.08%	19.2%	14.3%	8.91%	13.4%	-2.69%					
CC(=O)NC(C)CC(=O)NCc1cccnc1Oc1ccccc1C (configuration not stated)			-2.11%	9.72%	-0.172%	-2.33%	-1.26%	6.18%	11.6%	-9.66%	8.42%	12.8%	-3.08%	1.62%				
CN(Cc1ccccn1)C1CC2(CCN(Cc3cccnc3)CC2)C1			-7.24%	13.3%	5.22%	-6.34%	-10%	0.233%	9.6%	10.9%	4.25%	11.5%	-7.41%	-2.7%				
Cc1c(C(=O)O)sc2nc(Cc3ccccc3)nc(N)c12					4.73%										< 4	< 4		
CCC(CO)NC(=O)c1ccc2ccc(N(C)CC3CC3)n2c1 (configuration not stated)			3.49%	3.9%		0.399%	3.56%	0.457%	15.2%	8.81%	12.6%	15%	-3.69%				< 4	< 4
